Values joined by “and” are separate entries in the source; they are usually repeats but may differ in a detail not shown here. Equal values may be shown once. Records with an inconclusive call do not appear. A number with no mark means an inactive call. Active and inactive are the calls of the source. Calls come from the whole dose curve; as a rule, active = well fitted cell-killing curve with a large enough effect; inconclusive = small, poorly fitted or top-dose-only effect; inactive = flat fitted curve, though single readings scatter.
Assay: Cell Viability - LYMP2-019 (AID 973); note: nearly all actives have a fitted effect of over 55% in size;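 for activity change, negative = cytotoxicity: 0% = DMSO alone and full effect = 92 µM tetraoctylammonium bromide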
Details: LYMP2-019 lymphoblastoid cell line viability; series mostly up to 92.2 µM; activity change, negative = cytotoxicity: at the top concentration
Source text: NIH Chemical Genomics Center [NCGC]
NIH Molecular Libraries Screening Centers Network [MLSCN]
National Institutes of Environmental Health Sciences [NIEHS]
National Toxicology Program [NTP]
We have developed a 1536-well cell-based assay for quantitative high throughput screening (qHTS) against a number of cell lines to determine in vitro cytotoxicity of small molecules. This particular assay uses a human lymphoblastoid cell line (LYMP2-019) purchased from Coriell Institute for Medical Research.
NCGC Assay Protocol Summary:
The CellTiter-Glo luminescent cell viability assay (Promega) is a homogeneous method to measure the number of viable cells in culture. The end point readout of this assay is based on quantitation of intracellular ATP, an indicator of metabolic activity, using the luciferase reaction. Luciferase catalyzes the oxidation of beetle Luciferin to oxyluciferin and light in the presence of ATP. The luminescent signal is proportional to amount of ATP present.
Using the CellTiter-Glo luminescent cell viability assay, the amount of cellular ATP was measured in the lymphoblastoid cell line with complete culture medium following compound treatment for 24 hours. The assay was performed in opaque white Kalypsys 1536-well plates. In the screen, tetraoctylammonium bromide was used as positive control. Library compounds were measured for their ability to cause acute toxicity in the cell line, as reflected by a decrease in intracellular ATP levels, in a concentration-dependent manner. […] AC50 values were determined from concentration-response data modeled with the standard Hill equation.
qHTS protocol for CellTiter Glo lymphoblastoid cellular assay
[Step] [Parameter] [Value] [Description]
1. Reagent; 5 uL; 2500 lymphoblastoid cells/well
2. Time; 5 hr; 37 C incubation
4. Controls; 23 nL; Tetraoctylammonium bromide 6.4pM to 92 uM
5. Time; 24 hr; 37 C incubation
6. Reagent; 5 uL; CellTiter Glo reagent
7. Time; 30 min; Room Temperature
8. Detection; Luminescence; Viewlux plate reader
Keywords: cell viability, cytotoxicity, lymphoblastoid cell line, luminescence, NTPHTS, NTPHTS_NCGC, NIEHS, DSSTox, MLSMR, MLSCN, NIH Roadmap, qHTS, NCGC
Potency is the fitted concentration of half-maximal effect.

SMILES	activity change, negative = cytotoxicity	Potency
ClC=C(Cl)Cl	1.25%	–
C[C@H]1CCC[C@H](O)CCCCCc2cc(O)cc(O)c2C(=O)O1	-11.1%	–
O=C1CCO1	-9.49%	–
CCOC(=O)c1ccccc1C(=O)OCC	–	inactive
O=C1C2CC=CCC2C(=O)N1SC(Cl)(Cl)Cl (stereo not given)	–	3.98 µM (active) and 5.01 µM (active)
S=C=S	-0.301%	–
COc1ccc2c(c1OC)C(=O)OC2C1c2cc3c(cc2CCN1C)OCO3 (stereo not given)	-7.03%	–
ClCC1CO1 (stereo not given)	-21.1%	–
O=C(O)C(Cl)(Cl)Cl	–	inactive
O=[N+]([O-])c1ccc(F)c([N+](=O)[O-])c1	-29.7%	–
C[C@H]1CC[C@@H]2[C@@H](C)[C@H]3[C@H](C[C@H]4[C@@H]5CC=C6CC(O[C@@H]7O[C@H](CO)[C@H](O)[C@H](O[C@@H]8O[C@H](CO)[C@@H](O)[C@H](O)[C@H]8O)[C@H]7O[C@H]7O[C@@H](C)[C@H](O)[C@@H](O)[C@H]7O)CC[C@]6(C)[C@H]5CC[C@]34C)N2C1 (stereo not given in full)	–	39.8 µM (active)
O=C1C=CC(=O)C=C1	–	50.1 µM (active)
O=CC=O	-9.12%	–
[O]=[Cd]	-14%	–
C=CCN=C=S	-1.46%	–
Oc1cc(Cl)c(Cl)cc1Cl	-11.9%	–
ClC(Cl)(Cl)Cl	–	inactive
CCCCCl	-1.51%	–
O=[N+]([O-])c1ccccc1	-7.1%	–
[O]=[Cr](=[O])([OH])[O][Cr](=[O])(=[O])[OH]	–	12.6 µM (active) and 10 µM (active)
CC(C)Nc1ccc(Nc2ccccc2)cc1	–	25.1 µM (active)
O=Cc1ccco1	-4.15%	–
Clc1ccccc1Cl	-10.5%	–
CC(C)(C)c1cc(O)ccc1O	–	50.1 µM (active)
[Cl-].[Cl-].[Hg+2]	–	10 µM (active)
O=C/C=C/c1ccccc1	–	inactive
COC1=CC(=O)O[C@@H](/C=C/c2ccccc2)C1	-4.64%	–
CCCCCCCCOC(=O)c1ccccc1C(=O)OCCCCCCCC	-3.04%	–
CC(C)CCON=O	-11.8%	–
NNC(N)=O	-8.28%	–
